Each structure is given as a SMILES string. “And” between values parts separate entries of the source, which are not always exact repeats. Equal entries are not always repeated. Some structures have more than one record in an assay (separate samples or runs), and their calls can disagree. The source made the active and inactive calls.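 The calls were made as follows: active = normalized viability below 100% at a tested concentration; inactive = the rest.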

In general, viability refers to a read-out of living cells in per cent, often relative to untreated cells.

One test can be described thus: ovarian cancer cell viability with rucaparib, profiling panel, oncology-focused library, rucaparib conditional (AID 1508598). The settings on record: patient-derived ovarian cancer cells, CellTiter-Glo viability, 144 h; at 0.0195 µM; OCI-P5x cells; without rucaparib; stronger effect = lower value. A general note: In ATP-based viability assays light output follows the ATP content of the culture.
Take `Cc1ccc(NC(=O)c2ccc(CN3CCN(C)CC3)cc2)cc1Nc1nccc(-c2cccnc2)n1`: the viability is 95% (active) and 94.1% (active).

As to `O=NN(CCCl)C(=O)NC1CCCCC1`, the viability was 116% (inactive).

For `O=c1c(O)c(-c2ccc(O)c(O)c2)oc2cc(O)cc(O)c12`, the viability is 105% (inactive).

`COc1cc2c(N3CCN(C(=O)Nc4ccc(OC(C)C)cc4)CC3)ncnc2cc1OCCCN1CCCCC1`: the viability is 92.4% (active).

For `COC(=O)Nc1nc2ccc(C(=O)c3cccs3)cc2[nH]1`, the viability is 32.7% (active).

Consider `CN(Cc1cnc2nc(N)nc(N)c2n1)c1ccc(C(=O)N[C@@H](CCC(=O)O)C(=O)O)cc1`, for which the viability is 105% (inactive).

The same test, now with this note: patient-derived ovarian cancer cells, CellTiter-Glo viability, 144 h; at 0.0781 µM; OCI-C5x cells; with rucaparib 10 µM; stronger effect = lower value; 100% = cells with rucaparib alone.
As for `Cc1ccc(NC(=O)c2ccc(CN3CCN(C)CC3)cc2)cc1Nc1nccc(-c2cccnc2)n1`, the viability is 123% (inactive) and 97.7% (active).

On to `O=NN(CCCl)C(=O)NC1CCCCC1`, for which the viability was 107% (inactive).

As to `O=c1c(O)c(-c2ccc(O)c(O)c2)oc2cc(O)cc(O)c12`, the viability is 114% (inactive).

`COc1cc2c(N3CCN(C(=O)Nc4ccc(OC(C)C)cc4)CC3)ncnc2cc1OCCCN1CCCCC1`: the viability is 113% (inactive).

With `COC(=O)Nc1nc2ccc(C(=O)c3cccs3)cc2[nH]1`, the viability was 71.2% (active).

For the compound `CN(Cc1cnc2nc(N)nc(N)c2n1)c1ccc(C(=O)N[C@@H](CCC(=O)O)C(=O)O)cc1`, the viability is 59.6% (active).

The values above are taken from PubChem BioAssay.
